# PNC inhibitor = perinucleolar compartment assembly inhibition | PC3M PTB-GFP, PNC prevalence imaging, 16 h; hits give low values | activity change (PNC), negative = inhibition, % at 10 µM | actives 3.1% (n = 140,000);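 active = readout at or below -70, meaning at least 70% loss of cells showing the perinucleolar compartment, a nuclear body marking cancer cells; inconclusive = readout between -30 and a set limit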;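 also: plate controls were DMSO wells for no effect and camptothecin positive control wells for full effect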
#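 Compounds are pinned in duplicate onto adhered PC3M cells stably expressing GFP-tagged PTB and incubated 16 h at 37 C. Cells are then fixed, nuclei stained with Hoechst, and PNC-positive cells counted.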
# ALOX12 inhib = inhibitors of human 12-lipoxygenase (ALOX12); actives 0.12% (n = 150,000); purified 12-hLO, xylenol orange hydroperoxide absorbance; AID 1452; P18054; Potency, µM (highest dose often 57.1 µM), for the others: at the highest dose activity change, negative = inhibition, most hits filed as inhibitors; active = well fitted inhibition curve with a large enough effect; inconclusive = small, poorly fitted or top-dose-only effect; also: potency is read from the fitted curve at half-maximal effect; nearly all actives have a fitted effect of over 55% in size
# Target sequence (P18054 whole entry, looked up): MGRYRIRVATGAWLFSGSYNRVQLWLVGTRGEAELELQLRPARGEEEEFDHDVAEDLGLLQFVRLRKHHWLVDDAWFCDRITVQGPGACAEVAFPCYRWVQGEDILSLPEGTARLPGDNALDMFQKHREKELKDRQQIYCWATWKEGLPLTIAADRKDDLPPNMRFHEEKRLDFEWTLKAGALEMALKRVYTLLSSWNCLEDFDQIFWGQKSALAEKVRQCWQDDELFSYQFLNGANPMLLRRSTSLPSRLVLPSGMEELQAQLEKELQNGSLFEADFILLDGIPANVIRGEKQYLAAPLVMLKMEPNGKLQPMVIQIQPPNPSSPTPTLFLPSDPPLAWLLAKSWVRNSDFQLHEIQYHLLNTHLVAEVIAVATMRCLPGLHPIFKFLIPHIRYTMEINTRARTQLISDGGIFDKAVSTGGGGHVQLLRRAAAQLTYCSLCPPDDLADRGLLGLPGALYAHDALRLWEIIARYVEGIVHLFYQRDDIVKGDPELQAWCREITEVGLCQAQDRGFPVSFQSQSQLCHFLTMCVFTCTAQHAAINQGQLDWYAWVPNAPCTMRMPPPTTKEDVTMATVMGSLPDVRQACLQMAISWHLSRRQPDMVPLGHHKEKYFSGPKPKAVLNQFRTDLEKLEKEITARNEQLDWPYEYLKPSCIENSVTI
#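 150 nM 12hLO, 25 mM Hepes pH 7.0 + 0.01% Triton X-100; cpd preinc 15 min RT; 40 uM arachidonic acid, 30 min RT; Fe-XO 30 min; A573/A405 ratio as read-out.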
# LMNA splice mod = changes lamin A minigene splicing in HeLa cells. Potency, µM (top dose mostly 46.1 µM), inactives show top-dose ratio change, negative = inhibition, most hits filed as inhibitors. actives 0.01% (n = 200,000). HeLa LMNA splicing GFP/RFP minigene ratio, 48 h. AID 1487; active = well fitted inhibition curve with a large enough effect in the signal ratio, with a control signal flat, not every such curve was filed as active; inconclusive = small, poorly fitted or top-dose-only effect, or effect the other way, or a change in a side signal; the % refers to the signal ratio; also: potency is read from the fitted curve at half-maximal effect
#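 Read-out is the ratio of GFP to DsRed2 object intensity, acquired by 488 nm laser-scanning cytometry on HeLa lamin A-EGFP minigene reporter cells. Compound incubation 48 hrs at 37 °C in Opti-MEM with 2% FBS; DMSO 0.5% final.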
# HPGD block = HPGD (human) dehydrogenase inhibition; purified HPGD, NADH fluorescence kinetic, PGE2 substrate; actives 4.3% (n = 150,000); Potency, µM, for inactives: top-dose activity change, negative = inhibition, hits mostly inhibitors; P15428; also: potency is read from the fitted curve at half-maximal effect
#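 20 nM HPGD preincubated 15 min at room temperature with compound in 50 mM Tris-HCl pH 8, 0.01% Tween 20. Started with 1 mM NAD+ and 30 uM prostaglandin E2; NADH fluorescence (360/450 nm) read 5 times over 30-s intervals, last minus first.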
# ALDH1A1 inh = inhibitors of human aldehyde dehydrogenase 1A1; AID 1030; Potency, µM (top dose mostly 75.3 µM), without a hit: at the top dose activity, negative = inhibition, most hits filed as inhibitors; Purified ALDH1A1, NADH fluorescence, propionaldehyde substrate; P00352; actives 7.3% (n = 220,000);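 also: potency is read from the fitted curve at half-maximal effect; plate controls were no enzyme wells and a reference inhibitor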
# Numbers without * were called inactive; ? = inconclusive; . = no result shown; ! = repeats disagree; [ ] = remark or other dose. An excerpt weighted towards active compounds, which were near 10% of everything screened. Unless noted, calls follow the shape of the dose curve; as a rule, active = well fitted inhibition curve with a large enough effect (not every such curve was filed as active); inconclusive = small, poorly fitted or top-dose-only effect, or another doubt; inactive = no such curve, though single readings can be large or run the other way. Unless noted, % is scaled to controls: 0 for no effect and ±100 for the full control effect.
SMILES,PNC inhibitor,ALOX12 inhib,LMNA splice mod,HPGD block,ALDH1A1 inh
O=P(Nc1ccccc1)(Nc1ccccc1)Oc1ccc(Cl)cc1,14,-1%,1%,5.6µM*,-3%
S=C(S)N1CCCC1,.,?,?,10µM*,0.79µM*
COc1cc2c(c(OC)c1OC)-c1ccc(OC)c(=O)cc1[C@H](NC(C)=O)CC2,.,-1%,?,-2%,-2%
Cc1cc(N2C(=O)C3CCCN3C2c2sccc2C)no1 (stereo unspecified),-1,-8%,?,.,1.6µM*
CCN(CC)S(=O)(=O)c1ccc(NN=C(C#N)C#N)cc1,13,-22%,?,14µM*,2%
O=C1NO[C@@H]2CN[C@@H](C(=O)O)[C@H]12,.,-1%,.,-10%,6%
c1ccc2c(c1)CCCC2,.,-5%,.,-7%,-16%
CN1CCN(Cc2cc(C(C)(C)C)c(O)c(C(C)(C)C)c2)CC1,13,-4%,-6%,6%,22µM*
O=C1CN=C(c2ccccc2)c2oc3ccc(Br)cc3c2N1,?,?,15%,-4%,-13%
Cc1ccc(S(=O)(=O)N2CCC(=O)N(CCOC(=O)Nc3cccc(Cl)c3)CC2)cc1,-26,-4%,?,-9%,3%
COc1ccc(N2C(=O)/C(=C/C=C/c3ccccc3[N+](=O)[O-])C(=O)NC2=S)cc1,.,.,.,.,8.9µM*
O=C/C=C/c1ccccc1,.,0%[0.00818 µM],?,-9%,13µM*!
Cn1ccnc1P(=S)(c1nccn1C)N1CCOCC1,10,-2%,-5%,25µM*,28µM*
CCOc1ccc(CC2C(=O)NC(=O)N(c3ccc(CC)cc3)C2=O)cc1 (stereo unspecified),34,-3%,?,-13%,22µM*
Nc1cc(N2CCNCC2)ccc1[N+](=O)[O-],37,-3%,0%,-17%,1%
CN1C(=O)NC(=O)[C@]2(Cc3ccccc3N3CCN(c4ccccc4)CC32)C1=O (stereo partly specified),9,-5%,9%,-12%,25µM*
CC(C)N1C(=O)/C(=C/C=C/c2ccco2)C(=O)N(Cc2ccco2)C1=O,?,?,?,32µM*,22µM*
CC[C@H](CO)NC(=O)[C@@H]1C=C2c3cccc4[nH]cc(c34)C[C@@H]2N(C)C1,.,-4%,.,.,.
C[C@@]12CC[C@H]3[C@@H](CC[C@@H]4C[C@H](O)CC[C@]43C)[C@H]1CC[C@H]2O,.,-4%,.,.,.
C1CCOC1,.,0%,.,-3%,?
CCc1ccc(N2C(=O)NC(=O)/C(=C/c3cccn3CCOc3ccc(C)cc3)C2=O)cc1,?,-11%,-7%,-7%,7%
COC(=O)C1=Nc2ccccc2/C1=C\c1c(O)n(-c2ccc(OC)cc2)c(=O)[nH]c1=O,67,?,?,-11%,22µM*
Cc1ccc(/C=C2\C(=O)NC(=S)N(c3ccccc3F)C2=O)s1,-22,-28%,?,2.2µM*,8.9µM*
Oc1ccccc1O,.,-20%,?,18µM*,14µM*
COc1cc(-c2ccc(N)c(OC)c2)ccc1N,.,-3%,.,-18%,?
SMILES,PNC inhibitor,ALOX12 inhib,LMNA splice mod,HPGD block,ALDH1A1 inh
O=c1[nH]c(=O)n(-c2ccccc2)c(O)c1/C=C1/C(c2ccccc2)=Nc2ccccc21,-91*,-2%,?,25µM*,?
Oc1ccc(Cl)cc1Cl,.,-2%,.,-10%,-5%
CC(/C=C(\C)Nc1ccccc1)=Nc1ccccc1,.,.,10%[46 µM],.,25µM*
Nn1c(Cc2cccc3ccccc23)n[nH]c1=S,.,.,-13%[46 µM],.,22µM*
Cn1ccc(NC(=O)CCl)n1,.,.,?,.,20µM*
COc1cc(/C=C(/C)[N+](=O)[O-])ccc1OCc1ccccc1Cl,?,-1%,?,10µM*,2.8µM*
C=CCn1c(=O)c(C=Nc2c(OC)cccc2[N+](=O)[O-])c(O)n(CCCC)c1=O,14,-5%,2%,-14%,13µM*
